From PubChem
A selection: hits, their analogues and other compounds. The true share with any hit is near 5.7%.
DAX1 inh-1 – DAX1 (NR0B1) inhibitors, primary screen, cell-based, HEK293, Gal4-DAX1, luciferase luminescence; Nuclear receptor subfamily 0 group B member 1 (Homo sapiens), P51843; HEK293 Gal4-DAX1 luciferase reporter; inhibition, % at 6.75 µM; 340,000 tested, 0.99% active;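 active means inhibition above the mean over all tested compounds plus 3 SD, cut at about 4.2% in these data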;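 further: inhibition shows as a rise in luminescence from relieved DAX1 repression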
Target sequence (P51843 207-470 limits assumed): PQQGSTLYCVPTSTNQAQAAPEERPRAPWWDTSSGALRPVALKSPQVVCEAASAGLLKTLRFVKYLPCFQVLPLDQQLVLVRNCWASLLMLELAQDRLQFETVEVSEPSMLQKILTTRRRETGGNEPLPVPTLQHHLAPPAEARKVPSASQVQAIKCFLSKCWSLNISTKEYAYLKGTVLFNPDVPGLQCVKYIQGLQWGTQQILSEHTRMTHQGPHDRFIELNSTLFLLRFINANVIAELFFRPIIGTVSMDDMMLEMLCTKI
ssDAF-12 act – S. stercoralis DAF-12 nuclear receptor activators, primary screen, cell-based, luminescence, HEK293, GRIP1 co-expression, lit1-tk-luc; Nuclear hormone receptor DAF-12 (Strongyloides stercoralis); HEK293 ssDAF-12/GRIP1 lit1-tk-luc reporter; % of 3 µM dafachronic acid response; activation, % at 6.8 µM; 370,000 tested, 1% active; AID 652126, 2013;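 active means activation above the mean over all tested compounds plus 3 SD, cut at about 0.9% in these data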
hcDAF-12 act – H. contortus DAF-12 nuclear receptor activators, primary screen, cell-based, luminescence, HEK293, lit1-tk-luc reporter; activation, % at 6.8 µM; AID 652067, 2013; HEK293 hcDAF-12 lit1-tk-luc reporter; 0% DMSO, 100% Δ7-dafachronic acid; 370,000 tested, 1.4% active;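 active means activation above the mean of all tested compounds plus 3 SD, cut at about 5.5% in these data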
AHR activator – AHR activators, primary screen, cell-based, luminescence, luciferase reporter, human; AID 2796, 2010; activation, % at 5 µM; AHR-responsive luciferase reporter cells; Aryl hydrocarbon receptor (Homo sapiens), P35869; 320,000 tested, 2.5% active; in the data active means activation above about 47%
hgDAF-12 ag – H. glycines DAF-12 receptor agonists, primary screen, cell-based, luminescence, HEK293, GAL4 fusion, UAS-luciferase; HEK293 GAL4-hgDAF12 UAS-luciferase reporter, agonist luminescence; normalized to butyrate control; Nuclear hormone receptor DAF-12 (Heterodera glycines), GAL4 fusion; AID 687014, 2013; 370,000 tested, 1.8% active; activation, % at 6.8 µM;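 active means activation above a cutoff set at the mean of all screened compounds plus 3 SD, cut at about 10% in these data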
DAX1 inh-2 – DAX1 (NR0B1) inhibitors on StAR promoter, primary screen, cell-based, luminescence, SF-1 (NR5A1), full-length DAX-1. HEK293T StAR-luciferase reporter, SF-1/DAX-1 repression relief. inhibition, % at 6.8 µM. 370,000 tested, 1.1% active;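 active means inhibition above the mean over all tested compounds plus 3 SD, cut at about 3.6% in these data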;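 further: higher inhibition means more luminescence from relief of DAX-1 repression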
Large screens that a line does not name were inactive.

Cc1cc(C)n2nc(C(=O)OCC(=O)Nc3ccc(F)cc3F)nc2n1	none
CC(=O)c1c(C)[nH]c(C(=O)Nc2cccc(C)c2C)c1C	AHR activator 54.8
Cc1cc(/C=C2\NC(=O)NC2=O)c(C)n1-c1cccnc1	AHR activator 99.8 (no result: DAX1 inh-1)
COC(=O)CCC(=O)c1oc2ccc(Br)cc2c1N	hgDAF-12 ag 11
COc1ccc(CCC(=O)OCC(=O)Nc2ccccc2)cc1	none
C[C@@H](NS(=O)(=O)c1c(F)cccc1F)c1ccccc1	none (no result: DAX1 inh-1, AHR activator)
CCOc1ccc(NC(=O)c2cc([N+](=O)[O-])ccc2N2CCOCC2)cc1	AHR activator 74
COc1ccc(CNC(=O)c2cccc(N3CCCC3=O)c2)cc1	ssDAF-12 act 1.2
C=CCN1C(C(=O)OCC)CSCCS1(=O)=O (configuration not stated)	none (no result: DAX1 inh-1, AHR activator)
O=S(=O)(NCC1NCCc2ccccc21)c1ccccc1 (configuration not stated)	DAX1 inh-1 8.3
Cc1cccc(NC(=O)c2cccc(NC(=O)c3ccccc3)c2)n1	none
Cn1c(N)c(C(=O)/C=C/c2ccccc2)c(=O)[nH]c1=O	ssDAF-12 act 1.1, AHR activator 47
COCCNC(=O)CCc1nnc2ccc(N3CCC(C)CC3)nn12	none
C[C@H](c1ccccc1)N1C[C@@H](COCc2ccccc2)Oc2cccc(F)c2S1(=O)=O	none (no result: DAX1 inh-1, AHR activator)
Cc1ccc2nc(SCc3nnc(-c4ccccc4Br)o3)[nH]c2c1	AHR activator 52.5
CN(C)S(=O)(=O)c1ccc(N2CCCC2)c(C(=O)Nc2nc3ccccc3s2)c1	ssDAF-12 act 1.9
Cc1ccc2nc(SCC(=O)NCc3ccco3)[nH]c2c1	AHR activator 76.6
O=C(O)c1ccc(/C=N/Nc2ncc(Cl)cc2Cl)cc1	DAX1 inh-1 6.5
Cc1cc(NC(=S)NC(=O)/C=C/c2ccc(S(=O)(=O)N3CCOCC3)cc2)ccc1Br	ssDAF-12 act 3.9
O=C(Nc1ccccn1)c1ccc(S(=O)(=O)N2CCCCCC2)cc1	DAX1 inh-2 4.3
Cc1c(CC(=O)NCCCC(=O)O)c(=O)oc2c(C)c3oc4c(c3cc12)CCCC4	DAX1 inh-1 4.9
O=C(NCCc1ccccc1)C(=Cc1ccc(C(=O)O)cc1)C(=O)NCCc1ccccc1	none
COc1cc2c(cc1OC)-c1c(OC)c(OC)cc3ccnc(c13)C2=O	AHR activator 48
COc1ccc(-n2c(SCC(=O)Nc3cc(C)on3)nc3c([nH]c4ccccc43)c2=O)cc1	ssDAF-12 act 1.1
O=C(Nc1ccc(N=Nc2ccccc2)cc1)c1ccccc1Cl	hgDAF-12 ag 11, DAX1 inh-2 3.9
COc1ccc(Nc2nc(C)cc(C)c2C#N)c(OC)c1	none
CN(C)CCN(C(=O)/C=C/c1cccs1)c1nc2c(F)cc(F)cc2s1	AHR activator 66
CC1(C)OC(=O)C2=C(C[C@@H](CCOCc3ccccc3)O[C@H]2c2ccc(F)cc2)O1	none (no result: DAX1 inh-1, AHR activator)
N/C(=N\c1nc2ccccc2o1)NC(=O)c1cccc(Cl)c1	none (no result: DAX1 inh-1)
C=CCN1CCN(C(=O)c2cc3c(s2)CCCC3)CC1	none
Nc1ccc2nc(-c3ccccn3)[nH]c2c1	none
COc1cc(OC)cc(-c2nc3ccccc3c(=O)o2)c1	none
CCc1nnc(NC(=S)Nc2ccccc2)s1	hgDAF-12 ag 11.9
Cc1ccc(C(=O)Nc2nc(C)c(C)s2)o1	hgDAF-12 ag 12.9
COc1cc(NC(=S)Nc2cccc(C)n2)cc(OC)c1OC	AHR activator 68.9
CCCNC(=O)Cn1cnc2sc(C(=O)Nc3ccc4c(c3)OCO4)c(C)c2c1=O	none (no result: ssDAF-12 act, hcDAF-12 act, hgDAF-12 ag, DAX1 inh-2)
CCNC(=O)c1cc2c(c(-c3cccc(-c4ccccc4F)c3)n1)[C@H](CCO)N(C(=O)CC)C2	none (no result: DAX1 inh-1, AHR activator)
CCOC(=O)c1cc(C(=O)Nc2ccccc2F)nn1C	hgDAF-12 ag 13.2
CCOC(=O)c1ccc(NC(=O)c2ccccc2)cc1	hgDAF-12 ag 11
O=C(CCC(=O)c1cccs1)NCCc1ccc(F)cc1	DAX1 inh-2 3.8
C[C@H](O)[C@@H]1C(=O)N2CCc3c([nH]c4cccc(-c5ccccc5)c34)[C@@H]2C[C@@H]1N(C)CC1CCCCC1	none (no result: DAX1 inh-1, AHR activator)
N/C(=N\OC(=O)Nc1ccc(Cl)cc1)c1ncc(C(F)(F)F)cc1Cl	none
Cc1ccccc1C1=CC(=O)CC(C)(C)C1=O	none (no result: DAX1 inh-1, AHR activator)
CCOC(=O)Cc1c(C)c2c(C)nn(-c3ccccc3)c2oc1=O	none
COc1cc2oc(=O)ccc2cc1[C@@H](O)[C@@H]1OC(C)(C)OC1(C)C	none
O=C(CCCN1C(=O)c2ccccc2C1=O)Nc1nc2ccccc2[nH]1	DAX1 inh-1 4.8
CCc1nc(SCc2cccnc2)c2c(=O)n(C)c(=O)n(C)c2n1	AHR activator 48
O=C(CSc1nc2ccccc2[nH]1)NC(=O)NCc1ccco1	none
N#CCCn1cc(/C=C/C(=O)O)c(-c2ccc(F)cc2)n1	DAX1 inh-1 5.4
O=C1CCCC(c2ccccc2)N1 (configuration not stated)	DAX1 inh-1 5.2
O=C1/C(=C/c2ccco2)CCc2ccccc21	hcDAF-12 act 6.2
CCn1c2ccccc2c2cc(N=C3SC(CC(=O)Nc4ccccc4OC)C(=O)N3CCOC)ccc21 (configuration not stated)	AHR activator 62.3
CCOc1ccccc1N=Nc1c(C)[nH]n(C(N)=S)c1=O	AHR activator 65
C/C(=N\OC(=O)NC(C)C)c1sc(-c2ccccc2)nc1C	none
OC[C@H]1O[C@@H](Oc2ccc3cc(Br)ccc3c2)[C@H](O)[C@@H](O)[C@H]1O	none
CC(=O)Cc1nsc(Nc2ccc3c(c2)OCCO3)n1	hgDAF-12 ag 12
COc1ccc(/C=N/Nc2cc(N3CCCC3)nc(N3CCCC3)n2)cc1	AHR activator 68.3
Brc1cccc(C2Nc3cccc4cccc(c34)N2)c1	DAX1 inh-1 5.2
Cc1ccc(-c2cc(C(=O)NC3=NCCS3)c3ccccc3n2)cc1C	hgDAF-12 ag 11
CCN(CC)C(=O)C1=C(C)N(CCCOC)C(=O)C(CC(=O)NC2CC2)C1 (configuration not stated)	none (no result: AHR activator)
CCCC(=O)NC(=S)c1c(C)n(C)n(-c2ccccc2)c1=O	hcDAF-12 act 5.8
CC1=NN(C(N)=S)C(=O)C1N=Nc1ccccc1[N+](=O)[O-] (configuration not stated)	none (no result: AHR activator)
COc1nc(C)nc2c1sc1nc3c(cc12)COC(C)(C)C3	hgDAF-12 ag 13.0, DAX1 inh-2 3.9
CCn1c2ccc(C)cc2c2n[nH]c(=S)nc21	none
